Laboratory results: the supplement of paper PMC6992640
± gives the standard deviation of the averaged measurements.

How the values were obtained:
Assay in all cases: cell viability (% of vehicle); higher = less cytotoxic
Settings in all cases: 10 µM; 72 h
HCI01 = system: HCI01 (cells of a triple-negative basal-like breast cancer xenograft)
HCI03 = system: HCI03 (cells of an ER-positive luminal breast cancer xenograft)
HCI09 = system: HCI09 (cells of a triple-negative luminal androgen receptor type breast cancer xenograft)
HCI11 = system: HCI11 (cells of an ER-positive luminal breast cancer xenograft)
HCI13 = system: HCI13 (cells of an ER-positive luminal breast cancer xenograft)
HCI16 = system: HCI16 (cells of a triple-negative basal-like breast cancer xenograft)
UCD52 = system: UCD52 (cells of a triple-negative basal-like breast cancer xenograft)
WHIM2 = system: WHIM2 (cells of a triple-negative basal-like breast cancer xenograft)
WHIM30 = system: WHIM30 (cells of a triple-negative basal-like breast cancer xenograft)
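Further: PDX cells carrying CMV promoter-driven luciferase, viability read as total photon flux per second by IVIS imaging following D-luciferin, vehicle control 0.1% DMSO.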

Row | SMILES | cell viability (HCI01) | cell viability (HCI03) | cell viability (HCI09) | cell viability (HCI11) | cell viability (HCI13) | cell viability (HCI16) | cell viability (UCD52) | cell viability (WHIM2) | cell viability (WHIM30)
1 | CCOC(=O)c1ncn2c1CN(C)C(=O)c1cc(F)ccc1-2 [Flumazenil] | 114 ± 6.3 | 106 | 89.6 ± 18 | 96.8 | 93.9 ± 2.9 | 92.5 | 118 ± 17 | 103 ± 7.5 | 142 ± 15
2 | CC1(C(=O)[O-])CCC2(C)CCC3(C)C(=CC(=O)C4C5(C)CCC(OC(=O)CCC(=O)[O-])C(C)(C)C5CCC43C)C2C1.[Na+].[Na+] (stereo unspecified) [Carbenoxolone disodium] | 84.3 ± 8 | 122 | 89.2 ± 4.5 | 103 | 129 ± 87 | 108 | 82.3 ± 1.7 | 108 ± 11 | 97.9 ± 2.5
3 | O=C(NC(CO)C(O)c1ccc([N+](=O)[O-])cc1)C(Cl)Cl (stereo unspecified) [Chloramphenicol] | 109 ± 15 | 128 | 102 ± 12 | 86.1 | 81.3 ± 6.8 | 90.9 | 92.9 ± 3.5 | 106 ± 27 | 100 ± 18
4 | CN(C)CCc1c[nH]c2ccc(CC3COC(=O)N3)cc12 (stereo unspecified) [Zolmitriptan] | 86.8 ± 19 | 134 | 107 ± 11 | 96 | 119 ± 21 | 107 | 94.8 ± 8.3 | 86.6 ± 2.1 | 131 ± 11
5 | O=C(CCCN1CCC(O)(c2ccc(Cl)cc2)CC1)c1ccc(F)cc1 [Haloperidol] | 63.3 ± 37 | 102 | 86.1 ± 10 | 90 | 89.6 ± 9.9 | 117 | 61.6 ± 2.5 | 90.8 ± 36 | 121 ± 8.7
6 | COc1ccccc1OCC(O)CN1CCN(CC(=O)Nc2c(C)cccc2C)CC1.Cl.Cl (stereo unspecified) [Ranolazine 2HCl] | 95.6 ± 9.7 | 124 | 102 ± 7.6 | 109 | 105 ± 6 | 138 | 85.7 ± 14 | 114 ± 1.7 | 158 ± 20
7 | CC(C)(C)NC(=O)NC(C(=O)N1CC2C(C1C(=O)NC(CC1CCC1)C(=O)C(N)=O)C2(C)C)C(C)(C)C (stereo unspecified) [Boceprevir] | 100 ± 19 | 83.8 | 87.2 ± 6.2 | 101 | 72.5 ± 1.2 | 65.1 | 80.1 ± 16 | 80.7 ± 15 | 85.1 ± 8.9
8 | COc1cc(C(=O)NC2CCCNC2)cc(OC)c1OC (stereo unspecified) [Troxipide] | 98.8 ± 1 | 110 | 107 ± 28 | 96.3 | 57.8 ± 3.5 | 106 | 96.8 ± 7.8 | 103 ± 15 | 137 ± 11
9 | O=c1cc[nH]c(=S)[nH]1 [2-Thiouracil] | 107 ± 6.1 | 139 | 94.4 ± 19 | 103 | 82.4 ± 8.2 | 112 | 91.8 ± 2.9 | 117 ± 34 | 178 ± 5.9
10 | O=C1NC(=O)C(c2ccccc2)(c2ccccc2)N1 [Phenytoin] | 106 ± 8.9 | 151 | 105.6 ± 0.89 | 108 | 113 ± 16 | 129 | 99 ± 5.9 | 118 ± 16 | 160 ± 25
11 | CCCCC(=O)OC1CCC2C3CCc4cc(O)ccc4C3CCC12C (stereo unspecified) [Estradiol valerate] | 157 ± 47 | 122 | 98.1 ± 4.8 | 91.3 | 182 ± 36 | 137 | 90.6 ± 7.6 | 88.9 ± 8.9 | 134 ± 9.2
12 | Nc1nc(N)c2nc(-c3ccccc3)c(N)nc2n1 [Triamterene] | 105 ± 25 | 148 | 116 ± 17 | 109 | 120 ± 12 | 138 | 123 ± 28 | 94.5 ± 15 | 122 ± 17
13 | Nc1nc(Cl)nc2c1ncn2C1CC(O)C(CO)O1 (stereo unspecified) [Cladribine] | 95.8 ± 7.4 | 118 | 94.6 ± 26 | 104 | 128 ± 34 | 58.3 | 110 ± 15 | 106 ± 34 | 78.8 ± 8.9
14 | CCCCCCCN(CC)CCCC(O)c1ccc(NS(C)(=O)=O)cc1.CCCCCCCN(CC)CCCC(O)c1ccc(NS(C)(=O)=O)cc1.O=C(O)C=CC(=O)O (stereo unspecified) [Ibutilide Fumarate] | 93.5 ± 15 | 121 | 105 ± 18 | 103 | 130 ± 10 | 117 | 96.8 ± 2 | 122 ± 3 | 128 ± 21
15 | CC1(c2nc3c(C(N)=O)cccc3[nH]2)CCCN1 (stereo unspecified) [ABT-888 (Veliparib)] | 109 ± 7.5 | 120 | 108 ± 5.2 | 100 | 86.9 ± 14 | 91.1 | 94.2 ± 2 | 101 ± 14 | 121 ± 4.2
16 | C[N+](C)(C)CC(=O)[O-] [Betaine] | 107 ± 33 | 140 | 103 ± 12 | 90.7 | 140 ± 1.5 | 116 | 106 ± 5.9 | 99.7 ± 16 | 90 ± 12
17 | CC12CCC3c4ccc(O)cc4CC(CCCCCCCCCS(=O)CCCC(F)(F)C(F)(F)F)C3C1CCC2O (stereo unspecified) [Fulvestrant] | 137 ± 7.5 | 89.1 | 65.5 ± 7.2 | 85.6 | 53 ± 6.5 | 95.7 | 78.9 ± 3.8 | 77.5 ± 36 | 129 ± 12
18 | N=C(N)NCCCC[C@@H]1NC(=O)CCSSC[C@@H](C(N)=O)NC(=O)[C@@H]2CCCN2C(=O)[C@H](Cc2c[nH]c3ccccc23)NC(=O)[C@H](CC(=O)O)NC(=O)CNC1=O [Eptifibatide] | 101 ± 25 | 148 | 120 ± 79 | 93.4 |  | 194 | 123 ± 15 | 101 ± 13 | 138 ± 4.8
19 | CCC1OC(=O)C(C)C(OC2CC(C)(OC)C(O)C(C)O2)C(C)C(OC2OC(C)CC(N(C)C)C2O)C(C)(O)CC(C)CN(C)C(C)C(O)C1(C)O (stereo unspecified) [Azithromycin] | 145 ± 30 | 137 | 116 ± 5.9 | 121 |  | 124 | 105 ± 26 | 114.9 ± 1.1 | 119 ± 24
20 | NCC(O)c1ccc(O)c(O)c1.O.O=C(O)C(O)C(O)C(=O)O (stereo unspecified) [Noradrenaline bitartrate monohydrate] | 86.8 ± 21 | 152 | 133 ± 34 | 124 |  | 160 | 142 ± 4.8 | 73 ± 14 | 
